The results in this text go back to PubChem BioAssay (EPA / NIEHS).

Usually AC50 stands for the concentration at which the activity in the assay is half-maximal.

The target of assay [1] is Transcription factor E2F1 (Homo sapiens) (UniProt Q01094). Briefly: ATG_E2F_CIS: Attagene CIS-FACTORIAL HepG2 Assay for human E2F Transcription Factor 1 (AID 2282935). As to conditions: HepG2 Attagene cis-reporter, E2F reporter RNA transcripts; actives raise or lower the signal. The procedure, abridged: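 Multiplexed cis-reporter assay: HepG2, transient transfection, 24 h dosing, mRNA quantitation by labeled RT-PCR and CE.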
Chain of Transcription factor E2F1 (Homo sapiens) (Q01094 whole entry, looked up): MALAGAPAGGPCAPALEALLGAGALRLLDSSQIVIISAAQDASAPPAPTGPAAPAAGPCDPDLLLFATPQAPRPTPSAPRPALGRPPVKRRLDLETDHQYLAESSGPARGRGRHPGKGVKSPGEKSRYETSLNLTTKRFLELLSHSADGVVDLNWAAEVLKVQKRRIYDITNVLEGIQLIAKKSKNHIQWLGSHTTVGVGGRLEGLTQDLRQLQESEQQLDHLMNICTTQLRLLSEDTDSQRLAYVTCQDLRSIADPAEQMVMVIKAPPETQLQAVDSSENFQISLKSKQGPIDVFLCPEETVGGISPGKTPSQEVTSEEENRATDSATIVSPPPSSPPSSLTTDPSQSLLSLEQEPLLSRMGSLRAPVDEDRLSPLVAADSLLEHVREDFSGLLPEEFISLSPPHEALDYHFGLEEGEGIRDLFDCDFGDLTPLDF

A short description of assay [2]: ATG_E_Box_CIS: Attagene CIS-FACTORIAL HepG2 Assay for human Enhancer Box (E-box) (AID 2282936). As to conditions: HepG2 E-box cis-reporter transcription, actives raise or lower the signal. The procedure, abridged:
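Multiplexed CIS reporter system in transiently transfected HepG2 cells measures native transcription factor activity. Reporter RNA after 24 h exposure is profiled by RT-PCR-capillary electrophoresis.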

The nature of assay [3]: ATG_M_61_CIS: Attagene CIS-FACTORIAL HepG2 Assay for M61 Transcription Factor (Internal Marker) (AID 2282937). As to conditions: HepG2 Attagene CIS-FACTORIAL M61 internal marker reporter; actives raise or lower the signal. The essentials: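 Readout is reporter mRNA by RT-PCR, fluorescent primer extension and capillary electrophoresis, with gain or loss fitted relative to DMSO. Transfected HepG2 cells carrying endogenous-TF-driven cis reporters were exposed to chemicals for 24 hours.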

Assay [4] can be described thus: ATG_EGR_CIS: Attagene CIS-FACTORIAL HepG2 Assay for human Early Growth Response 1 (EGR1) (AID 2282938). As to conditions: HepG2 Attagene CIS-FACTORIAL EGR reporter mRNA; actives raise or lower the signal. The essentials:
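After 24 h compound exposure, RNA from reporter-transfected HepG2 cells was reverse-transcribed, PCR-amplified, fluorescently labelled and resolved by capillary electrophoresis. EGR1 reporter transcript changes, up or down, were fitted against DMSO, reflecting endogenous transcription-factor activity.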

Assay [5] in a line: ATG_M_19_CIS: Attagene CIS-FACTORIAL HepG2 Assay for M19 Transcription Factor (Internal Marker) (AID 2282939). As to conditions: HepG2 Attagene CIS-FACTORIAL M19 internal marker reporter; actives raise or lower the signal. The essentials:
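Readout: fluorescent reporter-transcript fragments by capillary electrophoresis after RT-PCR. Human HepG2 liver cells carried transfected MRTU constructs reporting endogenous transcription-factor activity; exposure 24 h. Gain or loss of signal fitted relative to DMSO.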

Assay [6] is described as follows: ATG_ERE_CIS: Attagene CIS-FACTORIAL HepG2 Assay for Estrogen Response Element (ERE) (AID 2282940). As to conditions: HepG2 ERE cis-reporter, Attagene RNA transcript; actives raise or lower the signal. The procedure, abridged:
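Readout: reporter mRNA induction by RT-PCR, FAM-labelled primer extension, HpaI digestion and capillary electrophoresis, 24 h after dosing transfected HepG2 cells. Endogenous transcription factors act on cis-element-regulated reporters. Gain or loss fitted against DMSO.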

The nature of assay [7]: ATG_Ets_CIS: Attagene CIS-FACTORIAL HepG2 Assay for human Erythroblast Transformation Specific (ETS) (AID 2282941). As to conditions: HepG2 ETS cis-reporter transcription, actives raise or lower the signal. The procedure, abridged:
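HepG2 cells transiently transfected with cis-promoter reporter transcription units were dosed for 24 h; reporter mRNA was measured by RT-PCR, 6-FAM primer extension, HpaI digestion and capillary electrophoresis, with bidirectional fitting against DMSO baseline.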

For assay [8], the target named is Hepatocyte nuclear factor 3-beta (Homo sapiens) (UniProt Q9Y261). Briefly: ATG_FoxA2_CIS: Attagene CIS-FACTORIAL HepG2 Assay for human Forkhead box A2 (FOXA2) (AID 2282942). As to conditions: HepG2 cis-reporter transcription factor activity, 24 h; actives raise or lower the signal. The essentials: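 Endogenous transcription factor activity is captured via cis-element-driven reporter transcripts in transfected HepG2. Total RNA taken at 24 h post-dosing; labelled RT-PCR products resolved by capillary electrophoresis. Gain or loss fitted versus DMSO.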
Chain of Hepatocyte nuclear factor 3-beta (Homo sapiens) (Q9Y261 whole entry, looked up): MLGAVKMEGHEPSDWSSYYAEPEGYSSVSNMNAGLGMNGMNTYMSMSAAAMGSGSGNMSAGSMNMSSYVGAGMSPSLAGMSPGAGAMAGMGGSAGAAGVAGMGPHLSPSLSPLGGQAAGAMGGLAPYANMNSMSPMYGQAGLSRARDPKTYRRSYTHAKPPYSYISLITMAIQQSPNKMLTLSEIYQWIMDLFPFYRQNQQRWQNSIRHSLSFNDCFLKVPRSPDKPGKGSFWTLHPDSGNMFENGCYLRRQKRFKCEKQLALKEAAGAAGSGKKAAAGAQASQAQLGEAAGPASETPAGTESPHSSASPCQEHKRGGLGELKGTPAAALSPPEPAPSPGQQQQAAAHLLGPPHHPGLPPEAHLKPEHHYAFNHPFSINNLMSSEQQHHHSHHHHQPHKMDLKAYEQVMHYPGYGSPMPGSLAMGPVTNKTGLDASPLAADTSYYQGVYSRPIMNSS

Assay [9] in a line: ATG_FoxO_CIS: Attagene CIS-FACTORIAL HepG2 Assay for human Forkhead box O (FoxO) (AID 2282943). As to conditions: HepG2 Attagene cis-reporter, FoxO element, mRNA; actives raise or lower the signal. The essentials:
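Values reflect reporter mRNA induction or loss in HepG2 cells 24 h post-dosing, fitted bidirectionally with DMSO as negative control and baseline. Detection used RT-PCR and fluorescence capillary electrophoresis.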

Assay [10] in a line: ATG_GATA_CIS: Attagene CIS-FACTORIAL HepG2 Assay for human GATA Binding Protein (AID 2282944). As to conditions: HepG2 GATA cis-element reporter, Attagene multiplex mRNA; actives raise or lower the signal. The procedure, abridged: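 Read-out: fluorescent reporter mRNA fragments resolved by capillary electrophoresis after RT-PCR. Human liver HepG2 cells carried transiently transfected cis-regulated reporter constructs; chemicals incubated 24 h; gain or loss of signal fitted relative to DMSO.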

The nature of assay [11]: ATG_GLI_CIS: Attagene CIS-FACTORIAL HepG2 Assay for human Zinc Finger Protein GLI1 (AID 2282945). As to conditions: HepG2, Attagene cis-factorial reporter mRNA, GLI element; actives raise or lower the signal. The procedure, abridged:
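HepG2 cells transiently transfected with cis-promoter multiplexed reporter units report endogenous transcription factor activity. After 24 h chemical exposure, reporter mRNA was quantified by RT-PCR, 6-FAM labelling, HpaI digestion and capillary electrophoresis, with bidirectional fitting against DMSO.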

Assay [12] can be described thus: ATG_GRE_CIS: Attagene CIS-FACTORIAL HepG2 Assay for human Glucocorticoid Response Elements (GRE) (AID 2282947). As to conditions: HepG2 GRE cis-reporter, Attagene multiplex mRNA; actives raise or lower the signal. The essentials: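 Following 24 h chemical exposure of transiently transfected HepG2 cells, total RNA was reverse-transcribed and reporter cDNA amplified, fluorescently labelled and sized by capillary electrophoresis. Signal gain or loss was fitted relative to DMSO vehicle.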

Assay [13] can be described thus: ATG_ISRE_CIS: Attagene CIS-FACTORIAL HepG2 Assay for human Interferon Regulatory Factor 1 (IRF1) binding to an Interferon-Stimulated Response Element (ISRE) (AID 2282948). As to conditions: HepG2 ISRE cis-reporter (Attagene), mRNA transcription readout; actives raise or lower the signal. The essentials: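 HepG2 cells transiently transfected with multiplexed cis-promoter reporter units; after 24 h compound exposure, reporter mRNA quantified by RT-PCR, FAM labelling, HpaI digestion and capillary electrophoresis. Bidirectional fit versus DMSO baseline.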

Assay [14] in a line: ATG_M_32_CIS: Attagene CIS-FACTORIAL HepG2 Assay for M32 Transcription Factor (Internal Marker) (AID 2282949).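 Also: background control marker of the multiplexed CIS panel rather than a real target.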 As to conditions: HepG2 Attagene cis-factorial M32 reporter, mRNA; actives raise or lower the signal. The essentials:
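Fluorescent capillary electrophoresis peaks of HpaI-digested, FAM-labelled RT-PCR reporter products give the signal. Source: transiently transfected human liver HepG2 cells, 24 h after chemical dosing; bidirectional fitting against DMSO.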

The nature of assay [15]: ATG_M_06_CIS: Attagene CIS-FACTORIAL HepG2 Assay for M06 Transcription Factor (Internal Marker) (AID 2282950). Conditions: HepG2 Attagene CIS-FACTORIAL M06 internal marker reporter; actives raise or lower the signal. The procedure, abridged:
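Terse: HepG2, transient MRTU transfection (FuGene 6), 24 h dosing; total RNA, oligo(dT) RT, PCR, FAM label, HpaI cut, capillary electrophoresis; bidirectional fit vs DMSO baseline; background-control endpoint.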

Assay [16] concerns the target Hypoxia-inducible factor 1-alpha (Homo sapiens) (UniProt Q16665). Nature of the assay: ATG_HIF1a_CIS: Attagene CIS-FACTORIAL HepG2 Assay for human Hypoxia Inducible Factor 1 (HIF1A) (AID 2282951). Conditions: HepG2 Attagene cis-factorial HIF1a reporter transcription; actives raise or lower the signal. The essentials:
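Activity is fitted in both directions relative to DMSO. Reporter transcripts are read by RT-PCR, fluorescent primer extension and capillary electrophoresis after 24 h chemical treatment. The cells are HepG2 carrying transiently transfected cis-element-driven reporter units responding to endogenous factors.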

Assay [17] concerns the target Hepatocyte nuclear factor 6 (Homo sapiens) (UniProt Q9UBC0). Nature of the assay: ATG_HNF6_CIS: Attagene CIS-FACTORIAL HepG2 Assay for human Hepatocyte Nuclear Factor 6 (HNF6) (AID 2282952). As to conditions: HepG2 Attagene cis-factorial HNF6 reporter transcription; actives raise or lower the signal. The essentials: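 Reporter mRNA induction or loss in HepG2 after 24 h exposure; transient cis-MRTU transfection; fragments quantified by capillary electrophoresis; bidirectional analysis, DMSO as negative control.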

Assay [18] deals with Heat shock factor protein 1 (Homo sapiens) (UniProt Q00613). Briefly: ATG_HSE_CIS: Attagene CIS-FACTORIAL HepG2 Assay for human Heat Shock Transcription Factor 1 (HSE) (AID 2282953). As to conditions: HepG2 HSE cis-reporter, Attagene RNA transcription; actives raise or lower the signal. The procedure, abridged: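 Read-out: fluorescence of reporter-specific RT-PCR fragments separated by capillary electrophoresis. HepG2 carrying transfected cis-element reporter units; 24 h dosing; activity fitted in both directions relative to DMSO baseline.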
Chain of Heat shock factor protein 1 (Homo sapiens) (Q00613 whole entry, looked up, the tested form may be a part): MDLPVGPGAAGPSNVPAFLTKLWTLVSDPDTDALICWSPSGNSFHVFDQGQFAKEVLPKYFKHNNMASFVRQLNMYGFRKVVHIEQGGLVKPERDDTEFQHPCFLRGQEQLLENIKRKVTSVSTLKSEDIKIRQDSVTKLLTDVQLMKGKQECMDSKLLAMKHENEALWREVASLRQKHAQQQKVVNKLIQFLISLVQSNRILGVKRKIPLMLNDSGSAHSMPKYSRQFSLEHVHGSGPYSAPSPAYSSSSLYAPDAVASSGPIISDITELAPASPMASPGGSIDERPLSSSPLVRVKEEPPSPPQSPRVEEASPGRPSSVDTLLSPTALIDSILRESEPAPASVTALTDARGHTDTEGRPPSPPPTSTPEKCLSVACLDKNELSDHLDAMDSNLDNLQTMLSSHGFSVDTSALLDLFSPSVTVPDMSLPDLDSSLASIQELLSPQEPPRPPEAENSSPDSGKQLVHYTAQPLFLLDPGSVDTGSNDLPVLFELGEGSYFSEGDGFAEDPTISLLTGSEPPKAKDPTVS

Assay [19] is described as follows: ATG_MRE_CIS: Attagene CIS-FACTORIAL HepG2 Assay for human Metal Responsive Element (MRE) (AID 2282954). Conditions: HepG2 MRE cis-reporter transcription, Attagene multiplex; actives raise or lower the signal. The essentials: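 Step one: transfect HepG2 with cis-regulated reporter units. Step two: dose 24 h. Step three: isolate RNA, RT-PCR, 6-FAM label, HpaI digest, capillary electrophoresis. Fit bidirectionally to DMSO.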

The target in assay [20] is Bile acid receptor (Homo sapiens) (UniProt Q96RI1). Briefly: ATG_IR1_CIS: Attagene CIS-FACTORIAL HepG2 Assay for human Nuclear Receptor Subfamily 1 Group H Member 4 (NR1H4), IR1 submotif (AID 2282946). As to conditions: IR1 reporter transcription, actives raise or lower the signal. The procedure, abridged: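 Transient MRTU transfection, HepG2; 24 h dosing; RNA → RT-PCR → 6-FAM primer extension → HpaI digest → capillary electrophoresis fluorescence. Gain/loss of signal fitted relative to DMSO.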
Chain of Bile acid receptor (Homo sapiens) (Q96RI1 whole entry, looked up): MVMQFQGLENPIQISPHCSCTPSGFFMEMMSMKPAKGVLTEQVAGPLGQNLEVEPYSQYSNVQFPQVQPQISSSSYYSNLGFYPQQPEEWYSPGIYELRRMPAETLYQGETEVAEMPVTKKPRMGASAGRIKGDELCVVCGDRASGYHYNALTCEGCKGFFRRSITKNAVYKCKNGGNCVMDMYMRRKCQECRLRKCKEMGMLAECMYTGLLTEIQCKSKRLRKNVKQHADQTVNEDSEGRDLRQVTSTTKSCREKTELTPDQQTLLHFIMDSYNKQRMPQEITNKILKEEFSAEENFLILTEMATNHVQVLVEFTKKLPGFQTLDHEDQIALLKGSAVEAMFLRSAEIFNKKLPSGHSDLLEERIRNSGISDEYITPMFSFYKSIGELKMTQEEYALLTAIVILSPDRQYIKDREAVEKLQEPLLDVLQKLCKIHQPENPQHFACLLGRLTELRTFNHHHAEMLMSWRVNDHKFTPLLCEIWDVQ

Activity calls are given as the source filed them. The calls were made as follows: active = hit-call score of the fitted dose curve at least 0.9, where 1 is the maximum; inactive = score below 0.9.

Chain of Hepatocyte nuclear factor 6 (Homo sapiens) (Q9UBC0 whole entry, looked up, the tested form may be a part): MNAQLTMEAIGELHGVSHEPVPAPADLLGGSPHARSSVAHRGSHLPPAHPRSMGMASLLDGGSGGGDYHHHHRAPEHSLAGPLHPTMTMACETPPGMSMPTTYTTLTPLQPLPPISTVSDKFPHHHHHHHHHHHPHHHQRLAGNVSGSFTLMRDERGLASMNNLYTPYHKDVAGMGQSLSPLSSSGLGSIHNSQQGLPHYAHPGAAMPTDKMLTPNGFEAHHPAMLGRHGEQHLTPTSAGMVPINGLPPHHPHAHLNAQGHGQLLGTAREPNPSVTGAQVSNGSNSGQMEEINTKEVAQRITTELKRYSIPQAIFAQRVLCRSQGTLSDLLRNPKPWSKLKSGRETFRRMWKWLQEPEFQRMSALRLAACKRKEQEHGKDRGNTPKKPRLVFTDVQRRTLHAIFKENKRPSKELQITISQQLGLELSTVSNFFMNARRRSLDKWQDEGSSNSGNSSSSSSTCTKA
Chain of Hypoxia-inducible factor 1-alpha (Homo sapiens) (Q16665 whole entry, looked up): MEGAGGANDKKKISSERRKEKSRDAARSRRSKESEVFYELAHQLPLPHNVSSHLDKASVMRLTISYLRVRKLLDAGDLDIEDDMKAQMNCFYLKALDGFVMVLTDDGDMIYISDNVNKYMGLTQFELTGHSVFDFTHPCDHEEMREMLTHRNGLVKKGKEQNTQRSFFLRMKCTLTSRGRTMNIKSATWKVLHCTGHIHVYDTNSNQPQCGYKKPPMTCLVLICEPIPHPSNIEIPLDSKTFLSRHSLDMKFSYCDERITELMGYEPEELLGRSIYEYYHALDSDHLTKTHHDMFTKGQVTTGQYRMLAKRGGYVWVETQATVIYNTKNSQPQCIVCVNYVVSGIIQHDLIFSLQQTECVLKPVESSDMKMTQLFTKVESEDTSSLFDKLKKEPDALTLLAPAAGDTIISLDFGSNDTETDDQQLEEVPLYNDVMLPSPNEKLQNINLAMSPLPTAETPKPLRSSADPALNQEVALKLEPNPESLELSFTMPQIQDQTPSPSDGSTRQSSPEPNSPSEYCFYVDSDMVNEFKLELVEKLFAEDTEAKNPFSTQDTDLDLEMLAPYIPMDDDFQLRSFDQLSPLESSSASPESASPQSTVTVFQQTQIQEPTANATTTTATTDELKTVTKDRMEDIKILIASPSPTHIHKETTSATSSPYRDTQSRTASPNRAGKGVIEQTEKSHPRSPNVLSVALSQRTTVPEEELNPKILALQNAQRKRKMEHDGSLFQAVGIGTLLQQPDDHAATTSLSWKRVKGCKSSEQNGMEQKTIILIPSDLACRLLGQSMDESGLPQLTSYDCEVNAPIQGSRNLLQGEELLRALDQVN

For the compound `COc1ccc(S(=O)(=O)N2C(=O)[C@@](c3ccccc3OC)(N3C[C@H](O)C[C@H]3C(=O)N(C)C)c3cc(Cl)ccc32)c(OC)c1`, the compound was classed as inactive in assay [1], in [2], in assay [3], in [5], in [6] and in assay [9]. For the same compound, the outcome in assay [10], in assay [15] and in [17] was inactive. Also, the AC50 was 36.7 µM (active) in [4]; 83.5 µM (active) in assay [7]; 132 µM (active) in [8]; 125 µM (active) in assay [11]; 147 µM (active) in assay [12]; 49.9 µM (active) in assay [13]. Moreover, the AC50 in [14] is 133 µM (active); in assay [16] it was 25.2 µM (active); in assay [18], 149 µM (active); in [19], 45.5 µM (active).

As to `OC[C@@H](O)[C@@H](O)[C@H](O)[C@H](O)CO`, the result in assay [2], in assay [3], in assay [4], in [5], in [6] and in assay [7] was inactive. Besides, the call in assay [8], in assay [9], in assay [10], in [11], in assay [13] and in [14] was inactive. Further, the compound was called inactive in assay [15], in assay [16], in assay [17], in assay [18] and in assay [19].

On to `CCCCCCCCCCC`, for which the result in assay [2], in assay [3], in [4], in [5], in assay [7] and in [8] was inactive. The compound was classed as inactive in assay [9], in assay [10], in assay [11], in assay [12], in assay [13] and in assay [14]. Besides, the outcome in [15], in assay [16], in [17], in [18] and in [19] was inactive.

`Cc1ccc(C)c(C)c1`: the result in assay [2], in [3], in assay [4], in [7], in assay [8] and in [9] was inactive. Moreover, the call in [10], in [11], in [12], in assay [13], in [14] and in assay [15] was inactive. Besides, the outcome in assay [16], in assay [17], in assay [18] and in assay [19] was inactive.

As for `COc1ccc(C)cc1N`, the result in assay [2], in [3], in assay [4], in assay [5], in assay [7] and in assay [8] was inactive. For the same compound, the result in assay [9], in assay [10], in assay [11], in assay [12], in [13] and in assay [14] was inactive. The result in assay [15], in assay [16], in assay [17], in assay [18] and in [19] was inactive.

With `FC(F)(F)C(F)(F)C(F)(F)C(F)(F)C(F)(F)C(F)(F)CCI`, the outcome in assay [2], in assay [3], in [4], in [6], in assay [7] and in assay [8] was inactive. The result in assay [9], in assay [10], in assay [11], in [20], in assay [13] and in [14] was inactive. Besides, the call in assay [15], in [16], in assay [17], in [18] and in assay [19] was inactive.

Turning to `c1cc(-c2ccncc2)ccn1`, the result in assay [2], in assay [3], in assay [4], in assay [6], in assay [7] and in assay [8] was inactive. For the same compound, the outcome in assay [9], in assay [10], in [11], in assay [12], in [13] and in assay [14] was inactive. Also, the compound was classed as inactive in [15], in [16], in assay [17], in assay [18] and in assay [19].
